Several values for one entry are separate records, joined by “and”; a condition that tells them apart may be missing. Identical values can stand only once. Records with an inconclusive call do not appear. Some structures have more than one record in an assay (separate samples or runs), and their calls can disagree. Activity calls are given as the source filed them. Unless noted, the call rests on the fitted dose curve; in most records, active means well fitted curve in the direction sought with a large enough effect; inconclusive means small, poorly fitted or top-dose-only effect, or another doubt; inactive means no such curve, though single readings can be large; an effect the other way counts as inactive or inconclusive.
How the values were obtained:
HeLa = assay: Primary qHTS to identify gynecologic anti-cancer compounds using libraries of approved drugs and bioactive compounds (AID 1345084); details: Gynecologic cancer cell panel viability, ATPlite luminescence, 48 h; series mostly up to 57.5 µM; further: nearly all actives have a fitted effect of over 55% in size; further: potency means the concentration at half of the fitted maximal effect
Outline: (§1)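 Luminescence from the ATPlite ATP-monitoring reagent indicates viable cell number; lower signal means cytotoxicity. Cells received compound 16 h after seeding and were exposed for 48 h across five concentrations.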

[1] = Drug repurposing screens with cells derived from glioblastoma tumor samples (AID 1345199); details: GBM patient neurospheres viability, ATP luminescence, 48 h; further: nearly all actives have a fitted effect of over 40% in size; further: potency means the concentration at half of the fitted maximal effect; on activity, negative = cell killing: on the % scale 0 is the no-effect control and ±100 the full control effect
Outline: (§2)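 Four patient lines of CD133+ GBM neurospheres were screened at several concentrations; hits were retested in those lines plus three slower-growing GBM lines, using 48-hour treatment and ATP-based viability.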

Es-2 = assay: Primary qHTS to identify gynecologic anti-cancer compounds using libraries of approved drugs and bioactive compounds (AID 1345084); details: Gynecologic cancer cell panel viability, ATPlite luminescence, 48 h; series mostly up to 57.5 µM; further: nearly all actives have a fitted effect of over 55% in size; further: potency means the concentration at half of the fitted maximal effect
Outline: as §1

Hek293T = assay: as above; details: Gynecologic cancer cell panel viability, ATPlite luminescence, 48 h, control line for the selectivity index; series mostly up to 57.5 µM
Outline: as §1

JEG-3 = assay: as above; details: Gynecologic cancer cell panel viability, ATPlite luminescence, 48 h; series mostly up to 57.5 µM
Outline: as §1

PA-1 = assay: as above; details: Gynecologic cancer cell panel viability, ATPlite luminescence, 48 h; series mostly up to 57.5 µM
Outline: as §1

Tov-21-G = assay: as above; details: Gynecologic cancer cell panel viability, ATPlite luminescence, 48 h; series mostly up to 57.5 µM
Outline: as §1

OV90 = assay: as above; details: Gynecologic cancer cell panel viability, ATPlite luminescence, 48 h; series mostly up to 57.5 µM
Outline: as §1

astro = assay: Drug repurposing screens with cells derived from glioblastoma tumor samples (AID 1345199); details: viability, ATP luminescence, 48 h; series mostly up to 45.9 µM; further: nearly all actives have a fitted effect of over 40% in size; further: potency means the concentration at half of the fitted maximal effect; on activity, negative = cell killing: on the % scale 0 is the no-effect control and ±100 the full control effect
Outline: as §2

[2] = target: Nuclear receptor subfamily 1 group I member 2 (Rattus norvegicus) (UniProt Q9R1A7); assay: qHTS assay for small molecule activators of the rat pregnane X receptor (rPXR) signaling pathway (AID 651751; call rule not given here; further: 0% is about no effect); details: rPXR reporter cells, luciferase (One-Glo), 24 h
Nuclear receptor subfamily 1 group I member 2 (Rattus norvegicus), sequence (Q9R1A7 whole entry, looked up): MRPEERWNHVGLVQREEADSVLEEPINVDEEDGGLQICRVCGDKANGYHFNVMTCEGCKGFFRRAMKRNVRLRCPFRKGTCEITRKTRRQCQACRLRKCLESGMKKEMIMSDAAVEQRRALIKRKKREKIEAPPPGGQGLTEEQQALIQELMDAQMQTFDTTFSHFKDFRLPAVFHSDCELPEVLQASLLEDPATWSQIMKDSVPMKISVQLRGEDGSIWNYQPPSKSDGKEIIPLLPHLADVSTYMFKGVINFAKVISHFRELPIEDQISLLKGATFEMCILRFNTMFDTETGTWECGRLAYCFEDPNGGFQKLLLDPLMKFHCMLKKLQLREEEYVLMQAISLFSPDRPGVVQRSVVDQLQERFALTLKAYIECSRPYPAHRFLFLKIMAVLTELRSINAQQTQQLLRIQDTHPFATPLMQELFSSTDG

[3] = qHTS assay for small molecule activators of the human pregnane X receptor (PXR) signaling pathway (AID 720659; call rule not given here; further: 0% is about no effect)
SKOV3 = assay: Primary qHTS to identify gynecologic anti-cancer compounds using libraries of approved drugs and bioactive compounds (AID 1345084); details: Gynecologic cancer cell panel viability, ATPlite luminescence, 48 h; series mostly up to 57.5 µM; further: nearly all actives have a fitted effect of over 55% in size; further: potency means the concentration at half of the fitted maximal effect
Outline: as §1

Tov112D = assay: as above; details: Gynecologic cancer cell panel viability, ATPlite luminescence, 48 h; series mostly up to 57.5 µM
Outline: as §1

[4] = qHTS assay to identify inhibitors of the type 1 interferon - major histocompatibility complex class I in skeletal muscle: Counter screen cell viability and HiBit confirmation (AID 1347412); details: iHSKM muscle cells + IFN-b, HiBiT or CellTiter-Glo, 24 h; HiBiT; further: potency means the concentration at half of the fitted maximal effect; nearly all actives have a fitted effect of over 60% in size
Outline: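 CRISPR HLA-B*08:01-HiBit immortalized human myoblasts (C25cl48) stimulated with 4 ng/ml IFN-beta and compounds (12-point 1:3, top 46 uM final) for 24 h at 37 C. Duplicate plates read by HiBit lytic luminescence or CellTiter Glo ATP.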

[5] = at 45.9 µM (top of the series), tumour line B
[6] = at 45.9 µM (top of the series), tumour line D

O=C(N[C@@H]1N=C(c2ccccc2F)c2cccc3c2N(CC3)C1=O)c1cc2ccccc2[nH]1
active: Potency (HeLa) 12.6 µM
inactive: activity, negative = cell killing [1, 5] -3.52% | activity, negative = cell killing [1, 6] -3.25%

CC[C@H](O)C(C[C@H](C)N(C)C)(c1ccccc1)c1ccccc1
inactive: Potency (Es-2) | Potency (HeLa) | Potency (Hek293T) | Potency (JEG-3) | Potency (PA-1) | Potency (Tov-21-G) | activity, negative = cell killing ([1]; at 108 µM (top of the series), tumour line B) -29.7%
active: Potency ([1]; tumour line A) 44.7 µM | Potency ([1]; tumour line D) 70.8 µM

CCCCCCCCC(=O)NCc1ccc(O)c(OC)c1
active: Potency ([1]; tumour line A) 12.6 µM
inactive: Potency (HeLa) | Potency (Hek293T) | Potency (JEG-3) | Potency (OV90) | Potency (Tov-21-G) | activity, negative = cell killing [1, 5] -1.62% | activity, negative = cell killing [1, 6] -6.9% | Potency (astro) | max response [2] 2.01% | outcome [3]

C[C@]12CC[C@H]3[C@@H](CCC4=CC(=O)CC[C@@]43C)[C@@H]1CC[C@@H]2C(=O)O
inactive: Potency (Es-2) | Potency (Hek293T) | Potency (JEG-3) | Potency (OV90) | Potency (PA-1) | Potency (SKOV3) | Potency (Tov-21-G) | Potency (Tov112D)

CC(CC(C#N)(c1ccccc1)c1ccccc1)N(C)C (configuration not stated)
inactive: Potency (Es-2) | Potency (HeLa) | Potency (Hek293T) | Potency (JEG-3) | Potency (PA-1) | Potency (Tov-21-G) | Potency (Tov112D) | Potency (astro)

CN1C(=O)[C@@H](NC(=O)c2cc3ccccc3[nH]2)N=C(c2ccccc2)c2ccccc21
inactive: Potency (HeLa) | Potency (Hek293T) | Potency (JEG-3) | Potency (PA-1) | Potency (Tov-21-G) | Potency (Tov112D) | activity, negative = cell killing [1, 5] 8.15% | activity, negative = cell killing [1, 6] -1.15% | Potency (astro)

c1ccc2c(c1)Sc1ccccc1N2CC1CN2CCC1CC2 (configuration not stated)
active: Potency (Es-2) 35.5 µM | Potency (Hek293T) 31.6 µM | Potency (OV90) 28.2 µM | Potency (SKOV3) 28.2 µM

Clc1ccc(C(OCCN2CCCCC2)c2ccccc2)cc1 (configuration not stated)
active: Potency ([1]; tumour line A) 3.55 µM | Potency ([1]; tumour line B) 10 µM | Potency ([1]; tumour line D) 7.08 µM
inactive: Potency (Es-2) | Potency (HeLa) | Potency (Hek293T) | Potency (JEG-3) | Potency (Tov-21-G) | Potency (Tov112D) | Potency (astro)

CCC1(c2cnc[nH]2)Cc2ccccc2C1
inactive: activity, negative = cell killing [1, 6] -24.8% | Potency (astro)

COP(=S)(OC)Oc1ccc(Sc2ccc(OP(=S)(OC)OC)cc2)cc1
inactive: Potency (Es-2) | Potency (HeLa) | Potency (JEG-3) | Potency (OV90) | Potency (PA-1) | Potency (SKOV3) | Potency (Tov-21-G) | Potency (Tov112D) | max response [2] 1.29% | outcome [3]

C[C@@H]1C[C@@H]([C@H](O)CC2CC(=O)NC(=O)C2)C(=O)[C@@H](C)C1
active: Potency (Es-2) 0.794 µM | Potency (Hek293T) 0.501 µM | Potency (OV90) 0.631 µM | Potency (PA-1) 0.708 µM | Potency (SKOV3) 2.82 µM | Potency (Tov-21-G) 0.501 µM | Potency (Tov112D) 0.562 µM | Potency [4] 701 nM and 222 nM
inactive: Potency (JEG-3)

CCN(CC)Cc1nccn1-c1ccc([N+](=O)[O-])cc1C(=O)c1ccccc1Cl
active: Potency ([1]; tumour line A) 31.6 µM
inactive: Potency (Es-2) | Potency (HeLa) | Potency (Hek293T) | Potency (JEG-3) | Potency (SKOV3) | Potency (Tov-21-G) | Potency (Tov112D) | activity, negative = cell killing [1, 5] -21% | activity, negative = cell killing [1, 6] -13.7% | Potency (astro)

CN(C)C(=S)SSC(=S)N(C)C
active: Potency (SKOV3) 1.58 µM | Potency (Tov112D) 12.6 µM | Potency ([1]; tumour line A) 35.5 µM | Potency ([1]; tumour line B) 35.5 µM
inactive: Potency (HeLa)

CCCCCCCCCCCC[N+](C)(C)CCOc1ccccc1
active: Potency (Es-2) 31.6 µM | Potency (HeLa) 31.6 µM | Potency ([1]; tumour line A) 12.6 µM | Potency ([1]; tumour line B) 15.8 µM | Potency ([1]; tumour line D) 11.2 µM | Potency (astro) 20 µM
inactive: Potency (JEG-3) | max response [2] -13.8%

Clc1ccc(CO/N=C(\Cn2ccnc2)c2ccc(Cl)cc2Cl)c(Cl)c1
inactive: Potency (Es-2) | Potency (HeLa) | Potency (Hek293T) | Potency (JEG-3) | Potency (SKOV3) | Potency (Tov-21-G) | Potency (Tov112D)
active: Potency ([1]; tumour line A) 2.82 µM | Potency ([1]; tumour line D) 11.2 µM

O=C(NC(=O)c1c(F)cccc1F)Nc1cc(Cl)c(OC(F)(F)C(F)C(F)(F)F)cc1Cl (configuration not stated)
inactive: Potency (Es-2) | Potency (HeLa) | Potency (JEG-3) | Potency (OV90) | Potency (PA-1) | Potency (Tov-21-G) | Potency (Tov112D) | activity, negative = cell killing [1, 5] -8.74% | activity, negative = cell killing [1, 6] -27.5% | Potency (astro) | max response [2] 0.749%
active: Potency ([1]; tumour line A) 7.94 µM

C[C@H](N)[C@H](O)c1ccc(O)c(O)c1
active: Potency (SKOV3) 25.1 µM
inactive: Potency (JEG-3) | activity, negative = cell killing [1, 5] -8.55% | activity, negative = cell killing [1, 6] -15.2% | Potency (astro)

CN1[C@@H]2CC[C@H]1CC(OC(=O)c1cc(Cl)cc(Cl)c1)C2 (some centres not stated)
inactive: Potency (Es-2) | Potency (HeLa) | Potency (JEG-3) | Potency (SKOV3) | Potency (Tov-21-G) | Potency (Tov112D) | Potency (astro)

CC[n+]1c(-c2ccccc2)c2cc(N)ccc2c2ccc(N)cc21
inactive: max response [2] -4.84% | outcome [3]
active: Potency (OV90) 14.1 µM | Potency (PA-1) 1.26 µM | Potency (Tov-21-G) 15.8 µM | Potency (Tov112D) 1.41 µM | Potency (astro) 8.91 µM and 12.6 µM
